Experimental data: PubChem BioAssay (NCATS)
Inconclusive results are not listed. Active and inactive are the calls of the source. The call rests on the fitted dose curve; in most records, active means well fitted inhibition curve with a large enough effect; inconclusive means small, poorly fitted or top-dose-only effect; inactive means flat fitted curve, though single readings scatter.

Experiments:
Assay in all cases: qHTS profiling for inhibitors of Plasmodium falciparum proliferation (AID 504749); further: nearly all actives have a fitted effect of over 60% in size
Details in all cases: P. falciparum in erythrocytes, SYBR Green DNA, 72 h; series mostly up to 28.7 µM
CP315 = test system: CP315
In short: (§1)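 Parasite proliferation within erythrocytes, 72 h exposure. Endpoint: SYBR Green I fluorescence after overnight lysis at room temperature. Controls: 0.29 uM artemisinin, DMSO.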

CP325 = test system: CP325
In short: as §1

CP329 = test system: CP329
In short: as §1

CP335 = test system: CP335
In short: as §1

DFO2036 = test system: DFO2036
In short: as §1

DIV14 = test system: DIV14
In short: as §1

DIV17 = test system: DIV17
In short: as §1

DIV30 = test system: DIV30
In short: as §1

Dd2 = test system: Dd2
In short: as §1

ECU = test system: ECU
In short: as §1

Measured: Potency

NC(=O)C1c2ccccc2CCc2ccccc21
inactive: CP315 | CP325 | CP329 | CP335 | DFO2036 | DIV14 | DIV17 | DIV30 | Dd2 | ECU

CC(/C=C/C=C(\C)C(=O)O[C@@H]1O[C@H](CO[C@@H]2O[C@H](CO)[C@@H](O)[C@H](O)[C@H]2O)[C@@H](O)[C@H](O)[C@H]1O)=C\C=C\C=C(C)\C=C\C=C(/C)C(=O)O[C@@H]1O[C@H](CO[C@@H]2O[C@H](CO)[C@@H](O)[C@H](O)[C@H]2O)[C@@H](O)[C@H](O)[C@H]1O
inactive: CP315 | CP325 | CP329 | CP335 | DFO2036 | DIV17 | DIV30 | Dd2 | ECU

Cc1cc(C)c(NC(=O)C[C@H](CC(=O)O)c2cccc3ccccc23)c(C(=O)N2CCC3(CCCC3)CC2)c1
inactive: CP315 | CP325 | CP329 | CP335 | DFO2036 | DIV14 | DIV17 | DIV30 | ECU

O=C(OCc1ccccc1)c1cccnc1
inactive: CP315 | CP325 | CP329 | CP335 | DFO2036 | DIV17 | DIV30 | Dd2 | ECU

Cc1ccc(C(C)(C)c2ccc(C)cc2)cc1
inactive: CP315 | CP325 | CP329 | CP335 | DFO2036 | DIV17 | DIV30 | Dd2 | ECU

O=C(O)CCC/C=C\C[C@@H]1[C@@H](/C=C/[C@@H](O)COc2cccc(Cl)c2)[C@H](O)C[C@@H]1O
inactive: CP315 | CP325 | CP329 | CP335 | DFO2036 | DIV14 | DIV30 | Dd2 | ECU

COC(=O)CCC[N+](C)(C)C
inactive: CP315 | CP325 | CP329 | CP335 | DFO2036 | DIV17 | DIV30 | Dd2 | ECU

FC(F)OC(Cl)C(F)(F)F (stereo unspecified)
inactive: CP315 | CP325 | CP329 | CP335 | DFO2036 | DIV14 | DIV30 | Dd2 | ECU

CCSc1ccc2c(c1)N(CCCN1CCN(C)CC1)c1ccccc1S2
inactive: CP315 | CP325 | CP329 | CP335 | DFO2036 | DIV30 | Dd2 | ECU

CN1C(=O)OC(C)(C)C1=O
inactive: CP315 | CP325 | CP329 | CP335 | DFO2036 | DIV14 | DIV17 | DIV30 | Dd2 | ECU

CCCCCCCCCCCCCCCCCC(=O)OC[C@@H](O)[C@H]1OC[C@H](O)[C@H]1O
inactive: CP315 | CP325 | CP329 | CP335 | DFO2036 | DIV17 | Dd2 | ECU

CN(C)CCOc1ccc(/C(=C(/CCCl)c2ccccc2)c2ccccc2)cc1
inactive: CP315 | CP325 | CP329 | CP335 | DFO2036 | DIV30 | Dd2 | ECU

CCCCCc1ccc(C)cc1O
inactive: CP315 | CP325 | CP329 | CP335 | DFO2036 | DIV30 | Dd2 | ECU

O=C1CCC(c2ccccc2)(C2CCN(Cc3ccccc3)CC2)C(=O)N1 (stereo unspecified)
inactive: CP315 | CP325 | CP329 | DFO2036 | DIV30 | ECU

Cc1cc(-c2ccc(N=Nc3c(S(=O)(=O)O)cc4cc(S(=O)(=O)O)cc(N)c4c3O)c(C)c2)ccc1N=Nc1c(S(=O)(=O)O)cc2cc(S(=O)(=O)O)cc(N)c2c1O
inactive: CP315 | CP325 | CP329 | DFO2036 | DIV30 | Dd2 | ECU

NCC[C@H](O)C(=O)N[C@@H]1C[C@H](N)[C@@H](O[C@H]2O[C@H](CN)[C@@H](O)[C@H](O)[C@H]2O)[C@H](O)[C@H]1O[C@H]1O[C@H](CO)[C@@H](O)[C@H](N)[C@H]1O
inactive: CP315 | CP325 | CP329 | DFO2036 | DIV14 | DIV17 | DIV30 | Dd2 | ECU

C=CCN1CCCC1CNC(=O)c1cc(S(N)(=O)=O)cc(OC)c1OC (stereo unspecified)
inactive: CP315 | CP325 | CP329 | CP335 | DIV14 | DIV17 | DIV30 | Dd2 | ECU
